Assay results: the supplement of paper PMC8285479
Where “and” joins values, the source holds several entries; their conditions need not be identical. Equal entries are not always repeated. Structures can show the parent of a compound that is named as a salt. ± gives the standard deviation of the averaged measurements. In all, about 1,900 compounds were measured (“normalised cell viability (NPI; 0 = phenylarsine oxide control, 1 = DMSO control)”: median about 1, lowest 2% from about 0.039 on). The list comes from a sample in which the lowest values are over-represented; it also holds similar structures and randomly drawn compounds.

Test system: NCI-H1944
Experiment: normalised cell viability (NPI; 0 = phenylarsine oxide control, 1 = DMSO control) (fraction of DMSO control); NCI-H1944 is a non-small cell lung cancer line; higher = more viable cells (less compound toxicity)
Conditions: 6 days
[1] = glucocorticoid arm: hydrocortisone 2.75 uM co-treatment, compound 1 µM
[2] = glucocorticoid arm: hydrocortisone 2.75 uM co-treatment, compound 5 µM
[3] = glucocorticoid arm: hydrocortisone 2.75 uM pre-treated 2 days and continued, compound 1 µM
[4] = glucocorticoid arm: hydrocortisone 2.75 uM pre-treated 2 days and continued, compound 5 µM
[5] = glucocorticoid arm: vehicle, compound 1 µM
[6] = glucocorticoid arm: vehicle, compound 5 µM
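Further: CTB read-out in 384-well plates, triplicate wells, NPI normalised per plate against 1 µM phenylarsine oxide (0) and 0.1% DMSO (1) controls.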

Compound	normalised cell viability [1]	normalised cell viability [2]	normalised cell viability [3]	normalised cell viability [4]	normalised cell viability [5]	normalised cell viability [6]
C[C@H]1c2cccc(O)c2C(O)=C2C(=O)[C@]3(O)C(O)=C(C(N)=O)C(=O)[C@@H](N(C)C)[C@@H]3[C@@H](O)[C@@H]21 [Doxycycline HCl]	0.994 ± 0.007	0.986 ± 0.026	0.9957 ± 0.0031	0.99 ± 0.006	0.9947 ± 0.0025	1 ± 0.015
NCC(O)C1CCCCCCC1 (stereo unspecified) [2-Cyclooctyl-2-hydroxyethylamine hydrochloride]	0.987 ± 0.012	0.971 ± 0.016	0.998 ± 0.013	0.972 ± 0.02	0.9697 ± 0.0015	0.9663 ± 0.0085
CCC(=O)NCC[C@@H]1CCc2ccc3c(c21)CCO3 [Ramelteon]	1 ± 0.018	1.01 ± 0.011	1.006 ± 0.0069	1.01 ± 0.019	0.9943 ± 0.009	0.9933 ± 0.0061
Nc1ncn([C@H]2C[C@H](O)[C@@H](CO)O2)c(=O)n1 [Decitabine]	1.1 and 1.06	–	1.08 and 1.05	–	–	–
Nc1nc(Cl)nc2c1ncn2[C@@H]1O[C@H](CO)[C@@H](O)[C@@H]1F [Clofarabine]	0.124 ± 0.015	0.146 ± 0.0052	0.341 ± 0.017	0.302 ± 0.017	0.0363 ± 0.0032	0.0483 ± 0.0032
Nc1ncn([C@H]2C[C@H](O)[C@@H](CO)O2)c(=O)n1 [5-Aza-2'-deoxycytidine]	1.087 ± 0.0058	1.12 ± 0.05	1.07 ± 0.01	1.09 ± 0.015	0.581 ± 0.051	0.296 ± 0.027
Nc1ncn([C@H]2C[C@H](O)[C@@H](CO)O2)c(=O)n1 [5-Aza-2'-deoxycytidine; Decitabine]	1.073 ± 0.0058	1.15 ± 0.026	1.07 ± 0.01	1.1 ± 0.02	0.204 ± 0.009	0.22 ± 0.021
Nc1nc(Cl)nc2c1ncn2[C@H]1C[C@H](O)[C@@H](CO)O1 [Cladribine]	0.0575 ± 0.013	0.0436 ± 0.0033	0.169 ± 0.0085	0.1867 ± 0.0011	0.0131 ± 0.0023	0.0121 ± 0.0031
Nc1ncnc2c1ncn2[C@@H]1O[C@H](CO)[C@@H](O)[C@H]1O [Adenosine]	0.9973 ± 0.0046	1.01 ± 0.01	0.995 ± 0.015	0.987 ± 0.019	1 ± 0.015	1.003 ± 0.0058
Nc1nc(Cl)nc2c1ncn2[C@@H]1O[C@H](CO)[C@@H](O)[C@H]1O [2-Chloroadenosine]	0.998 ± 0.013	0.982 ± 0.011	0.998 ± 0.011	0.974 ± 0.052	0.9847 ± 0.0078	0.9883 ± 0.0078
Nc1nc(Cl)nc2c1ncn2[C@@H]1O[C@H](COP(=O)(O)OP(=O)(O)OP(=O)(O)O)[C@H](O)C1O (stereo partly specified) [2-Chloroadenosine triphosphate tetrasodium]	0.992 ± 0.0076	0.818 ± 0.041	0.988 ± 0.018	0.917 ± 0.019	0.987 ± 0.0044	0.981 ± 0.0056
CN(C)CCOc1ccc(-c2nc(-c3ccncc3)c(-c3ccc4c(c3)CC/C4=N\O)[nH]2)cc1	1.103 ± 0.0058	1.16 ± 0.032	1.07 ± 0.011	1.11 ± 0.021	1.013 ± 0.0058	1 ± 0.05
O=[N+]([O-])c1ccc(CSc2ncnc3c2ncn3[C@@H]2O[C@H](CO)[C@@H](O)[C@H]2O)cc1 [S-(4-Nitrobenzyl)-6-thioinosine]	0.9813 ± 0.0047	0.968 ± 0.027	0.987 ± 0.018	0.996 ± 0.059	0.9973 ± 0.0046	0.9917 ± 0.0097
Nc1c(O)cc(O)cc1C=Cc1ccc(O)cc1 [Aminoresveratrol sulfate]	1 ± 0.015	1.01 ± 0.02	1.01 ± 0.015	1.01 ± 0.014	0.9937 ± 0.0027	1.01 ± 0.012
CC(C)C(=O)Oc1ccc(CO)cc1[C@H](CCN(C(C)C)C(C)C)c1ccccc1 [Fesoterodine Fumarate]	1.002 ± 0.0076	0.966 ± 0.019	1 ± 0.025	0.984 ± 0.04	1.001 ± 0.009	1 ± 0.016
NCCC1CCCC(CCN)N1 (stereo unspecified) [MDL 26,630 trihydrochloride]	0.9937 ± 0.0075	0.981 ± 0.021	0.9927 ± 0.0075	1.04 ± 0.11	0.9923 ± 0.0042	1 ± 0.011
NC1(C(=O)O)CCCCC1 [1-Amino-1-cyclohexanecarboxylic acid hydrochloride]	0.998 ± 0.011	0.9907 ± 0.0081	0.9927 ± 0.0049	0.991 ± 0.013	0.9913 ± 0.009	0.999 ± 0.011
N#C/C(=C/c1ccc(O)c(O)c1)C(=O)N1CCc2ccccc21 [Tyrphostin AG 528]	0.993 ± 0.0089	0.987 ± 0.032	1.02 ± 0.031	0.9767 ± 0.0095	1.003 ± 0.0058	1.02 ± 0.01
NCCCCCC(=O)O [6-Aminohexanoic acid]	0.9763 ± 0.0095	0.972 ± 0.022	1 ± 0.011	0.971 ± 0.041	0.99 ± 0.019	0.9787 ± 0.0067
NCCCCC(=O)O [5-Aminovaleric acid hydrochloride]	0.9807 ± 0.0096	0.99533 ± 0.00058	0.9797 ± 0.0035	0.9945 ± 0.00071	0.992 ± 0.0066	0.9927 ± 0.0032
NCC(=O)CCC(=O)O [Aminolevulinic acid hydrochloride; Aminolevulinic acid]	1.04 ± 0.021	0.0671 ± 0.0064	1.023 ± 0.0058	0.486 ± 0.037	1.001 ± 0.0081	0.00332 ± 0.0013
[Cl-].[Li+] [Lithium Chloride]	1.007 ± 0.0058	0.998 ± 0.013	1.01 ± 0.013	1.01 ± 0.018	1.01	1.002 ± 0.0072
C[C@]12CC[C@@H]3c4ccc(O)cc4CC[C@H]3[C@@H]1C[C@@H](O)[C@@H]2O [Estriol]	1.02 ± 0.011	1.01 ± 0.014	1.01 ± 0.01	1.02 ± 0.021	1.007 ± 0.0058	1.01 ± 0.011
C[C@]12CC[C@@H]3c4ccc(O)cc4CC[C@H]3[C@@H]1CC[C@@H]2O [beta-Estradiol]	0.9927 ± 0.005	0.954 ± 0.022	0.9937 ± 0.0055	0.962 ± 0.028	0.9753 ± 0.0031	0.9807 ± 0.0032
CNC(=O)[C@H]1O[C@@H](n2cnc3c(NCc4ccc(N)cc4)ncnc32)[C@H](O)[C@@H]1O	1.01 ± 0.012	0.9953 ± 0.0081	0.997 ± 0.003	1	0.9873 ± 0.0091	1.001 ± 0.0085
